Shown is part of a subset that was picked to be rich in hits.
KDM5B inh = blocks human KDM5B histone demethylase activity; Potency, µM (titrated, usually from 57.7 µM), hits mostly inhibitors; Q9UGL1; 220,000 tested, 2.6% active; KDM5B demethylase, FDH-coupled NADH fluorescence (FDH is formaldehyde dehydrogenase); active means well fitted inhibition curve with a large enough effect; further: nearly all actives have a fitted effect of over 70% in size
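Measured: NADH fluorescence change, 30 min, RT. System: KDM5BΔAP 200 nM final, H3K4me3 peptide, α-KG, Fe(II), ascorbate, NAD⁺ plus FDH, pH 7.5 HEPES. Compounds: titrated, 10 min pre-incubation with enzyme.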
Each line names hits and unclear results; the compound was inactive in the other large screens.

CCCNC(=O)CC1COc2ccc(C(=O)NCCOC)cc2N1C (centres undefined)	KDM5B inh 28µM
O=C(NCC1(c2ccc(F)cc2)CC1)C1CCN(C(=O)CCc2ccccc2)CC1	none
COCC(=O)N1C[C@H](NC(=O)C(=O)c2cccn2C)[C@@H](C2CC2)C1	none
CC(NC(=O)C1CCCc2ccccc21)c1ccc(Cl)cc1 (centres undefined)	none
Cc1ccccc1-c1cn[nH]c1C1CCN(C(=O)c2cnn3ccccc23)CC1	KDM5B inh 22µM
Cc1ccccc1-c1noc(-c2nnn3c2COC(c2ccc(F)cc2)C3)n1 (centres undefined)	none
CC(C)CC(C(=O)NC1CCN(Cc2ccccc2)CC1)N1Cc2ccccc2C1=O (centres undefined)	none
COC(=O)c1ccc(CCNC(=O)C(C)C)cc1	none
Cc1cccc(-c2cnc3[nH]cc(CC(N)=O)c3c2)c1	KDM5B inh 31.6µM
COC(=O)[C@@H]1Cc2nc[nH]c2CN1C(=O)c1ccccc1	none
CC(=O)c1c(C)nn(CC(=O)N2CCN3C(=O)CN(C)C(=O)C3C2)c1C (centres undefined)	none
CC1CCN(C(=O)c2ccccc2OCC2CCCN(Cc3ccncc3F)C2)CC1 (centres undefined)	none
COc1cccc(CNC(=O)CCC2CCN(S(=O)(=O)c3ccccc3)CC2)c1	none
COc1ccc([C@H]2C[C@@H](O)[C@@H](O)[C@@H]2NCc2cnc3ccccc3c2)cc1	none
O=C(NCc1cccnc1)C1CCc2nnc(-c3ccc(Cl)nc3)n21 (centres undefined)	none
O=c1c2ccc(Cl)cc2nc2n1CC/C2=C/c1cccc(O)c1	none
COc1ccc(CNC(=O)C[C@@H]2CCNC[C@@H]2Cc2cc(COc3ccccc3)on2)cc1	none
Cc1ccccc1NC(=O)COC(=O)COc1ccccc1	none
FC(F)(F)c1cccc(-c2cc(-c3ccncc3)c3cncn3c2)c1	none
COCCn1ccc2c(C3=CCOCC3)nc(-c3ccc4c(c3)CNC4=O)cc21	KDM5B inh 11.2µM
CC(C)NC(=O)c1ccc(Cl)cc1-n1cnnn1	none
O=C(/C=C/c1ccccc1)OCCCc1ccccc1	none
O=C(c1ccsc1)N1CCCn2cc(-c3ccccc3)nc21	none
COc1ccc(/C=C2\Oc3cc(OS(=O)(=O)c4ccccc4)ccc3C2=O)cc1OC	none
COc1cccc(C(=O)Nc2sc3c(c2C(N)=O)CCC(C)C3)c1OC(F)F (centres undefined)	none
Cc1ccc(S(=O)(=O)C(CC(=O)c2ccc(F)cc2)c2cccs2)cc1 (centres undefined)	none
O=C(COc1ccc(F)cc1F)Nc1cccc2cccnc12	none
Cc1ccccc1-c1nccc2c(=O)cc(N(C)C3CCOCC3)oc12	none
O=C(c1ccc(-c2ccc(N3CCSCC3)nc2)cc1)N1CCCCC1	KDM5B inh 28.2µM
COc1cc(F)ccc1-c1nccc2c(=O)cc(-c3cccnc3)oc12	none
CN1CCc2c([nH]c3ccccc23)C12CCN(C(=O)c1ccccc1)CC2	none
O=C(NC1CCCC1)C(Cc1ccccc1)NS(=O)(=O)c1ccc(Br)s1 (centres undefined)	none
O=C(CCc1ncc(-c2ccccc2)o1)N1CCN(c2ccc([N+](=O)[O-])cc2)CC1	none
CC1CCN(CCNC(=O)c2cc3cn(C(C)C)cc3s2)CC1	KDM5B inh 14.1µM
O=c1cc(N2CCOCC2)oc2c(-c3cccc4[nH]ccc34)nccc12	none
Cn1ccc2ccc(C(=O)Nc3ccc4c(c3)C(=O)N3CCC[C@H]3C(=O)N4)cc21	none
COc1ccc(C(=O)NCC2Cn3cccc3C(=O)N2C)cc1OC (centres undefined)	none
O=C(N[C@H](c1cccs1)C1CC(O)C1)c1cccc(-n2cccn2)c1 (some centres undefined)	none
COC(=O)CNC(=O)c1nc(-c2cccnc2)c2ccccn12	none
COc1cc(F)ccc1-c1cn(C)c(=O)n2cc(COc3ccc(C(=O)O)cc3)nc12	none
COCC1CCN(C(=O)[C@@H]2CN(c3cnccn3)C[C@H]2COC)CC1	KDM5B inh 25µM
CC(=O)c1c(C)[nH]c(C(=O)OC(C)c2nc(-c3ccccc3)no2)c1C (centres undefined)	none
Cc1cc(C)n(-c2nc3c(c(=O)n(CCN4CCCCC4)c(=O)n3C)n2C)n1	none
CN1CCOc2c(C(=O)NCc3cnn(C)c3)cc(-c3ccccc3O)cc21	KDM5B inh 28µM
O=C(NCc1cccnc1)c1nc(-c2ccc(Cl)cc2Cl)c2ccccn12	KDM5B inh 79µM
O=C1c2cc(N3CCOCC3)nc(-c3cccc(CO)c3)c2CN1c1ccccc1	KDM5B inh 35µM
CNC(=O)C(C#N)(Cc1cccc2ccccc12)Cc1cccc2ccccc12	none
Cc1cc(C(=O)Nc2ccccc2SC2CCCC2)c(C)o1	none
CC(NC(=O)c1ccc(-c2ccccc2)cc1)c1ccccc1 (centres undefined)	none
Cc1csc(CN2CCCC(c3n[nH]c(=O)n3-c3ccccc3)C2)n1 (centres undefined)	none
COc1ccc(-c2cc(C(=O)NCc3ccnc(N)c3)c3c(c2)ncn3C)cc1	KDM5B inh 40µM
COc1ccc(C(=O)N[C@@H]2CN(c3ncccn3)C[C@H]2CN(C)C)c(OC)n1	KDM5B inh 25.1µM
O=C(NC1CCc2nn(CC3CC3)c(=O)n2CC1)c1ccc[nH]c1=O (centres undefined)	KDM5B inh 28µM
Clc1ccc(Oc2cc(Cl)c(Cl)cc2Cl)cc1	none
COc1ccc([C@H]2C[C@@H](O)[C@@H](O)[C@@H]2NC(=O)c2cc(C)n(C)n2)cc1	none
COc1ccc(-c2ccnc(N[C@H]3CO[C@H]4[C@@H]3OC[C@H]4OCC(N)=O)n2)cc1	KDM5B inh 32µM
CC(=O)N1CCCC(c2nn(C)c(=O)n2C2CCCC2)C1 (centres undefined)	none
Cc1cccc(CN2CC(Oc3cccc(C(=O)NCC4CC4)c3)C2)c1	none
COc1ccc(-c2cc(-c3ccncc3)cn3cncc23)cc1	KDM5B inh 40µM
COCCn1c(C2CC(=O)N(c3cc(Cl)ccc3OC)C2)nc2ccccc21 (centres undefined)	none
COC[C@@H]1CN(c2cnccn2)C[C@H]1C(=O)NCCCn1cccn1	KDM5B inh 20µM
O=C(NCCCn1ccnc1)C1CC(c2ccccc2Cl)=NO1 (centres undefined)	none
CN(Cc1cccnc1)Cc1nc(C2(O)CCN(CC3CCCCC3)CC2)cs1	none
CCOC(=O)C(NC(=O)c1cccc(C)c1)C(F)(F)F (centres undefined)	none
COC(=O)C1=C(C)N=C2SC=C(CC(=O)N(C)Cc3ccco3)N2C1c1cccc(Cl)c1 (centres undefined)	none
COc1ccccc1NC(=O)N1CCCC(Cn2c(C)nc3cccnc32)C1 (centres undefined)	none
Cc1ccccc1-n1c(SCC(=O)NCC2CCCO2)nc2c([nH]c3ccccc32)c1=O (centres undefined)	none
O=C(O)c1cnc(Cl)c(Cl)c1	none
N#CCCn1cc(-c2csc(NC3CCCC3)n2)c2ccccc21	none
COc1ncccc1-c1cn(C)c(=O)n2cc(CN3CC[S+](=O)([O-])CC3)nc12	none
Cn1cnc2cc(-c3ccc(F)cc3)cc(C(=O)NCC3CCOCC3)c21	KDM5B inh 35µM
COCCNC(=O)c1cc(C2CC2)nc2c1c(C1CCCN1)nn2-c1ccccc1 (centres undefined)	none
Cc1cc(-c2c(C(=O)N3CCOCC3)c(C)nn2-c2ccccc2)no1	none

Bioassay records (PubChem)
